Measured values from publication PMC5700166.
Substitutions are numbered along the chain they refer to.

How the values were obtained:
Test in all cases: protein-binding microarray (PBM); PBM: ~300 nM protein, 6 mM HEPES pH 7.8, 80 mM KCl, 0.5 mM EDTA, 0.5 mM EGTA, 6% glycerol, 35 ng/ul poly-dIdC, 1% milk, 1 h, room temperature; Ap Aiptasia and Nv Nematostella (sea anemones) / Co Capsaspora / Aq Amphimedon (sponge) / Dm Drosophila / Hu human; RHD is the Rel homology domain; high values mean tight binding
Conditions in all cases: dsDNA, one strand shown
[1] = molecular target: T1, GST-Ap-NF-kB RHD (Exaiptasia pallida (Aiptasia), UniProt A0A913YAJ5 2-422)
T1 sequence: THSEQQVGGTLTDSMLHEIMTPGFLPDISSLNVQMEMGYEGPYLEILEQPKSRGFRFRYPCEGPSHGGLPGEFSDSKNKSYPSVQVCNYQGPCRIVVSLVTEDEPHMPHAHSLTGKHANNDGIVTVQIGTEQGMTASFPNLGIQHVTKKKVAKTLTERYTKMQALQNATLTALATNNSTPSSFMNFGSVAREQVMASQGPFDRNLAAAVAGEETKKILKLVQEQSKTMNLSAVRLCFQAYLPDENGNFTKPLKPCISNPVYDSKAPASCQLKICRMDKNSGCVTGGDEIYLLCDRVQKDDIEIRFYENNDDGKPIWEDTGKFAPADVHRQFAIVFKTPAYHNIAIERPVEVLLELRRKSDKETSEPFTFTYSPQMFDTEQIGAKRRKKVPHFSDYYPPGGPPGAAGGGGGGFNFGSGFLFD

[2] = molecular target: T2, GST-Nv-NF-kB (Cys allele) (Nematostella vectensis, UniProt E5G601 2-411)
T2 sequence: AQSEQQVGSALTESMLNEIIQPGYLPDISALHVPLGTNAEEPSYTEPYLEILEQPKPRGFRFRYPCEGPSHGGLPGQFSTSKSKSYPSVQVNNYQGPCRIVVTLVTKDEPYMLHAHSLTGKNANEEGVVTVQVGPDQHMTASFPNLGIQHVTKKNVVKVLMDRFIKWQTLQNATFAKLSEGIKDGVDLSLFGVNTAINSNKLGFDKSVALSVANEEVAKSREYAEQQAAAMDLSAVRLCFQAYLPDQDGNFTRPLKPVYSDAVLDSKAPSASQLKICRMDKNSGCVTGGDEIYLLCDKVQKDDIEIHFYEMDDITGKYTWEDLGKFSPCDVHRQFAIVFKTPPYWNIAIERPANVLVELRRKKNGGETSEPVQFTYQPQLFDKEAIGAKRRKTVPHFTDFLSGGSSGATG

[3] = molecular target: T3, GST-Nv-NF-kB (Ser allele) (Nematostella vectensis, UniProt A7UNT2 2-411)
T3 sequence: T2 sequence with Q21R, C66S, S207N, E215Q, V217A, E225K, A268E, D399E

[4] = molecular target: T4, GST-Co-NF-kB (Capsaspora owczarzaki, UniProt F1ARL5 200-546)
T4 sequence: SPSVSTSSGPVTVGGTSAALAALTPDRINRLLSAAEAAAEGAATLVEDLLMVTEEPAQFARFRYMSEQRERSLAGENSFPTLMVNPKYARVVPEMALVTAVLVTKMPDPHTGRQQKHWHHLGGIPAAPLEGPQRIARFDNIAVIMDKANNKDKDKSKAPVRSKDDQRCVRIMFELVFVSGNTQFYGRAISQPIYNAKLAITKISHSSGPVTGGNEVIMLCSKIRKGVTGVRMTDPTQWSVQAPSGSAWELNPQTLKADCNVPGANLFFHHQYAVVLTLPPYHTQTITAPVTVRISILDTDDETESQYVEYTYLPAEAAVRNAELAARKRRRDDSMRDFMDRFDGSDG

[5] = molecular target: T5, GST-Aq-NF-kB (Amphimedon queenslandica, UniProt A9Y5G7 2-389)
T5 sequence: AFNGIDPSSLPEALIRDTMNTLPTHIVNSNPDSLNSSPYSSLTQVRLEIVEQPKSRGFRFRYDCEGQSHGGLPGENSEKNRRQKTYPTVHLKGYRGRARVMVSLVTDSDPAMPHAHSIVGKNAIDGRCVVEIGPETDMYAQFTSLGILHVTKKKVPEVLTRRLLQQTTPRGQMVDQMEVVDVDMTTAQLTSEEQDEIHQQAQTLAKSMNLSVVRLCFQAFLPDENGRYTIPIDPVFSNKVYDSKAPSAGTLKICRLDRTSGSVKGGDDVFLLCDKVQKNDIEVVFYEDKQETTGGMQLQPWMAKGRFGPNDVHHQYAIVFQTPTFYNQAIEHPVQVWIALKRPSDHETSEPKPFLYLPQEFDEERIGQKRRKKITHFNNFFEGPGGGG

[6] = molecular target: GST-Hu-p50 (Homo sapiens, UniProt P19838 7-356)
GST-Hu-p50, sequence (P19838 7-356): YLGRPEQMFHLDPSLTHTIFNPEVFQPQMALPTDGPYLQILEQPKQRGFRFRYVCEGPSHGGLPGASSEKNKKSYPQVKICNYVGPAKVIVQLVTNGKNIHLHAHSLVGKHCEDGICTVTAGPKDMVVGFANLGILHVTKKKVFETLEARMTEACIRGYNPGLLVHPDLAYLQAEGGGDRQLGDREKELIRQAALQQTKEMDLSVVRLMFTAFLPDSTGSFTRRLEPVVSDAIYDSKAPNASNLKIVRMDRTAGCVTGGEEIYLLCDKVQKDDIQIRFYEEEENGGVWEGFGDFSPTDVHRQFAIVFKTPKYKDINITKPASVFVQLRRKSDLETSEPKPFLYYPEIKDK

Sequence	binding signal [1]	binding signal [2]	binding signal [3]	binding signal [4]	binding signal [5]	binding signal [6]
CCGATTAACATCATCCCTCCCCATGATGTTAATCGGGTCTTGATTCGCTTGACGCTGCTG	3.84 z-score	2.72 z-score	2.58 z-score	3.09 z-score	2.55 z-score	1.83 z-score
CCGATTAACATCAAACTGGGAAATGATGTTAATCGGGTCTTGATTCGCTTGACGCTGCTG	1.13 z-score	2.35 z-score	1.79 z-score	2.64 z-score	1.06 z-score	1.62 z-score
CCGATTAACATCAGGGGCAGGGATGATGTTAATCGGGTCTTGATTCGCTTGACGCTGCTG	2.32 z-score	1.46 z-score	1.47 z-score	1.59 z-score	2.02 z-score	2.01 z-score
CCGATTAACATCATGGGGAGGAATGATGTTAATCGGGTCTTGATTCGCTTGACGCTGCTG	3.58 z-score	3.68 z-score	4.26 z-score	6.46 z-score	2.28 z-score	2.59 z-score
CCGATTAACATCAGGCTATTCCCTGATGTTAATCGGGTCTTGATTCGCTTGACGCTGCTG	1.73 z-score	2.68 z-score	1.67 z-score	1.6 z-score	3.74 z-score	1.4 z-score
CCGATTAACATCATCCCGGGAAATGATGTTAATCGGGTCTTGATTCGCTTGACGCTGCTG	1.98 z-score	2.94 z-score	2.26 z-score	3.63 z-score	2.23 z-score	1.36 z-score
CCGATTAACATCAAGAATTTCCGTGATGTTAATCGGGTCTTGATTCGCTTGACGCTGCTG	–	–	–	–	1.89 z-score	–
CCGATTAACATCAAGGTGGGAATTGATGTTAATCGGGTCTTGATTCGCTTGACGCTGCTG	1.55 z-score	3.21 z-score	2.3 z-score	2.52 z-score	1.99 z-score	1.71 z-score
CCGATTAACATCAAGAAATTCCGTGATGTTAATCGGGTCTTGATTCGCTTGACGCTGCTG	–	–	–	–	1.24 z-score	1.41 z-score
CCGATTAACATCAACTTGGGAAATGATGTTAATCGGGTCTTGATTCGCTTGACGCTGCTG	1.31 z-score	2.47 z-score	2.1 z-score	2.33 z-score	1.15 z-score	1.54 z-score
CCGATTAACATCAAGGAAATTTCTGATGTTAATCGGGTCTTGATTCGCTTGACGCTGCTG	–	–	–	–	1.71 z-score	1.21 z-score
CCGATTAACATCAGACATTTCCCTGATGTTAATCGGGTCTTGATTCGCTTGACGCTGCTG	2.94 z-score	4.75 z-score	4.39 z-score	3.17 z-score	5.41 z-score	3.59 z-score
CCGATTAACATCAAAATTTTCCGTGATGTTAATCGGGTCTTGATTCGCTTGACGCTGCTG	–	–	–	–	1.74 z-score	1.66 z-score
CCGATTAACATCACACATGCCCCTGATGTTAATCGGGTCTTGATTCGCTTGACGCTGCTG	1.13 z-score	1.37 z-score	1.04 z-score	1.12 z-score	1.68 z-score	1.36 z-score
CCGATTAACATCAAGTGGGAAAATGATGTTAATCGGGTCTTGATTCGCTTGACGCTGCTG	1.71 z-score	4.11 z-score	4.29 z-score	2.91 z-score	2.08 z-score	2.66 z-score
CCGATTAACATCAGGGGAGACAATGATGTTAATCGGGTCTTGATTCGCTTGACGCTGCTG	3.1 z-score	3.18 z-score	4.37 z-score	4.18 z-score	2.2 z-score	2.14 z-score
